Laboratory results from PubChem BioAssay AID1159580 (chemical genetic matrix, 2015).
Where “and” joins values, the source holds several entries; their conditions need not be identical. Equal values may be shown once. About 2,000 (36%) of roughly 5,500 compounds were called active. Inconclusive results (about 18%) are left out. No stated cut-off is given here; in the data, active means normalized growth mostly below about 0.91 (no sharp cut-off); inconclusive means no clear call, values can overlap the other calls; inactive means mostly above about 0.92. This is one part of the list.

Experiment: chemical genetic growth profiling, strain panel (AID 1159580);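 further: tested at 20 µM; growth read once vehicle control cultures reached saturation at 30 °C; 1 = growth at the plate median or of vehicle wells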
Conditions: S. cerevisiae deletion strains, growth OD

Measured: normalized growth

ClC(Cl)=C(c1ccc(Cl)cc1)c1ccc(Cl)cc1
active: locus YER167W, strain BCK2, stronger effect = lower value 0.887
inactive: locus YAL013W, strain DEP1, stronger effect = lower value 0.976 | locus YAL021C, strain ccr4, stronger effect = lower value 0.995 | locus YAL026C, strain drs2, stronger effect = lower value 0.999 | locus YAL030W, strain snc1, stronger effect = lower value 0.982 | locus YBL061C, strain skt5, stronger effect = lower value 0.985 | locus YBR009C, strain hhf1, stronger effect = lower value 0.987 | locus YBR021W, strain FUR4, stronger effect = lower value 1 | locus YBR023C, strain chs3, stronger effect = lower value 0.983 | locus YBR171W, strain sec66, stronger effect = lower value 0.986 | locus YBR229C, strain ROT2, stronger effect = lower value 0.957 | locus YBR231C, strain swc5, stronger effect = lower value 0.976 | locus YBR279W, strain paf1, stronger effect = lower value 0.994 | locus YCL011C, strain gbp2, stronger effect = lower value 1 | locus YCL016C, strain dcc1, stronger effect = lower value 0.993 | locus YCL029C, strain bik1, stronger effect = lower value 0.941 | locus YCL061C, strain MRC1, stronger effect = lower value 0.983 | locus YCL069W, strain vba3, stronger effect = lower value 0.995 | locus YCR088W, strain abp1, stronger effect = lower value 0.998 | locus YDL005C, strain med2, stronger effect = lower value 0.979 | locus YDL035C, strain GPR1, stronger effect = lower value 0.971 | locus YDL040C, strain nat1, stronger effect = lower value 0.994 | locus YDL074C, strain BRE1, stronger effect = lower value 1.04 | locus YDL101C, strain DUN1, stronger effect = lower value 0.948 | locus YDL134C, strain PPH21, stronger effect = lower value 0.967 | locus YDL185W, strain tfp1, stronger effect = lower value 0.964 | locus YDL192W, strain arf1, stronger effect = lower value 0.958 | locus YDR001C, strain nth1, stronger effect = lower value 0.998 | locus YDR069C, strain doa4, stronger effect = lower value 0.985 | locus YDR101C, strain arx1, stronger effect = lower value 0.963 | locus YDR137W, strain rgp1, stronger effect = lower value 1.04 | locus YDR150W, strain NUM1, stronger effect = lower value 0.945 | locus YDR159W, strain sac3, stronger effect = lower value 0.986 | locus YDR162C, strain NBP2, stronger effect = lower value 0.95 | locus YDR195W, strain ref2 1 | locus YDR297W, strain sur2, stronger effect = lower value 0.995 | locus YDR318W, strain mcm21, stronger effect = lower value 0.961 | locus YDR334W, strain swr1, stronger effect = lower value 0.986 | locus YDR335W, strain msn5, stronger effect = lower value 0.992 | locus YDR388W, stronger effect = lower value 0.949 | locus YDR392W, strain spt3, stronger effect = lower value 0.967 | locus YDR502C, strain sam2, stronger effect = lower value 0.95 | locus YEL003W, strain gim4, stronger effect = lower value 0.997 | locus YEL037C, strain rad23, stronger effect = lower value 1.01 | locus YEL061C, strain CIN8 (second series), stronger effect = lower value 0.996 | locus YEL061C, strain CIN8, stronger effect = lower value 0.966 | locus YER015W, strain faa2, stronger effect = lower value 0.983 | locus YER016W, strain bim1, stronger effect = lower value 1 | locus YER110C, stronger effect = lower value 0.946 | locus YER111C, strain swi4, stronger effect = lower value 0.991 | locus YER155C, strain BEM2 (second series), stronger effect = lower value 0.983 | locus YER155C, strain BEM2, stronger effect = lower value 0.927 | locus YFR010W, strain ubp6, stronger effect = lower value 0.989 | locus YGL078C, strain dbp3, stronger effect = lower value 0.951 | locus YGL086W, strain mad1, stronger effect = lower value 0.955 | locus YGL167C, strain pmr1, stronger effect = lower value 0.994 | locus YGL173C, strain kem1, stronger effect = lower value 0.994 | locus YGL227W, strain vid30, stronger effect = lower value 0.995 | locus YGL240W, strain doc1, stronger effect = lower value 0.991 | locus YGL248W, strain PDE1, stronger effect = lower value 0.959 | locus YGL253W, strain hxk2, stronger effect = lower value 0.993 | locus YGR078C, strain PAC10, stronger effect = lower value 0.974 | locus YGR135W, strain pre9, stronger effect = lower value 0.966 | locus YGR229C, strain SMI1, stronger effect = lower value 0.998 | locus YGR252W, strain gcn5, stronger effect = lower value 1.03 | locus YHR013C, strain ard1, stronger effect = lower value 0.998 | locus YHR027C, strain rpn1, stronger effect = lower value 0.989 | locus YHR030C, strain SLT2, stronger effect = lower value 0.95 and 1.05 | locus YHR079C, strain IRE1 (second series), stronger effect = lower value 0.951 | locus YHR079C, strain IRE1, stronger effect = lower value 1.03 | locus YHR094C, strain hxt1, stronger effect = lower value 0.948 | locus YHR129C, strain ARP1, stronger effect = lower value 0.963 | locus YHR142W, strain chs7, stronger effect = lower value 0.986 | locus YHR200W, strain rpn10, stronger effect = lower value 0.951 | locus YIL066C, strain RNR3, stronger effect = lower value 0.929 | locus YIL073C, strain SPO22, stronger effect = lower value 0.941 | locus YIL125W, strain kgd1, stronger effect = lower value 0.948 | locus YIR030C, strain dcg1, stronger effect = lower value 0.944 | locus YJL092W, strain hpr5, stronger effect = lower value 0.999 | locus YJL095W, strain BCK1 (second series), stronger effect = lower value 0.995 | locus YJL095W, strain BCK1, stronger effect = lower value 0.961 and 1.05 | locus YJL115W, strain asf1, stronger effect = lower value 0.991 | locus YJL129C, strain trk1, stronger effect = lower value 0.964 | locus YJL134W, strain LCB3, stronger effect = lower value 0.961 | locus YJL154C, strain vps35, stronger effect = lower value 0.998 | locus YJL164C, strain tpk1, stronger effect = lower value 0.979 | locus YJL166W, strain qcr8, stronger effect = lower value 0.975 | locus YJL168C, strain set2, stronger effect = lower value 0.949 | locus YJL187C, strain SWE1 (second series), stronger effect = lower value 0.958 | locus YJL187C, strain SWE1, stronger effect = lower value 0.995 | locus YJR043C, strain POL32, stronger effect = lower value 0.966 | locus YJR066W, strain TOR1, stronger effect = lower value 0.975
